NR5A2 inv ag – NR5A2 inverse agonism in reporter assay; inhibition, % at 3.6 µM; O00482; hit rate 0.13% among 360,000; AID 602396; HEK293T StAR-luciferase reporter, LRH-1 transfected, 24 h;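 active = inhibition above the mean inhibition of all tested compounds plus 3 SD, cut at about 73% in these data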;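 also: 0% = DMSO wells and 100% = reporter-only cells lacking LRH-1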
SRC2 inh – inhibits human steroid receptor coactivator 2; hit rate 0.17% among 370,000; HEK293 GAL4-SRC2 luciferase reporter, luminescence; AID 651957; Q15596; inhibition, % at 9 µM;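 active = inhibition above the mean inhibition of all tested compounds plus 3 SD, set per campaign, cut at about 52% in these data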;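 also: 0% = DMSO treated cells and 100% = cells given Gossypol at 36 µM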
NR2F2 inh – blocks human COUP-TFII nuclear receptor; hit rate 0.7% among 370,000; P24468; inhibition, % at 8.6 µM; AID 686940; HEK293T NGFI-A luciferase reporter, luminescence;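 active = inhibition above a per-plate cutoff, mean inhibition of test wells between control levels plus 3 SD, cut at about 38% in these data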;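 also: cells cotransfected with COUP-TFII expression vector driving the NGFI-A reporter; 0% = median of COUP-TF2 test wells and 100% = reporter-only cells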
NCOA3 inh – human NCOA3 inhibition; inhibition, % at 3.6 µM; hit rate 0.17% among 360,000; HEK293 GAL4-SRC3 luciferase reporter, luminescence;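 active = inhibition above a per-campaign cutoff, the mean of all compounds plus 3 SD, cut at about 60% in these data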;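 also: 0% = DMSO-treated cells and 100% = gossypol-treated cells at 36 µM; higher means less SRC3-driven luciferase light from the GAL4 reporter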
GalR3 antag – antagonists of human GalR3 | O60755 | HEK293 GalR3-CNG cAMP membrane potential fluorescence; galR3 body fused to GalR1 C-terminus | inhibition, % at 3 µM | hit rate 0.44% among 360,000 | AID 651719;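 active = inhibition above the screen-wide average plus 3 SD, cut at about 13% in these data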;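 also: forskolin and galanin both at EC90 stimulate the cells; cAMP rise reported by CNG channel membrane potential dye signal; 0% = forskolin plus galanin with DMSO and 100% = forskolin alone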
SRC1 inh – inhibits human SRC1 coactivator; HEK293 GAL4-SRC1 luciferase reporter, luminescence; inhibition, % at 3.6 µM; AID 588354; Q15788; hit rate 0.12% among 360,000;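 active = inhibition above the campaign mean plus 3 SD, with each screening campaign given its own cutoff, cut at about 60% in these data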;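 also: 0% = DMSO treated cells and 100% = gossypol at 36 µM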
VP16 Luc counter – VP16 inhibition counter-screen for COUP-TFII. shares compounds with NR2F2 inh. HEK293 Gal4-VP16 luciferase reporter, luminescence. inhibition, % at 8.5 µM. hit rate 25% among 2,500. AID 687007; in the data active = inhibition above about 13%
NR2F2 inh conf – confirmation of human COUP-TFII (NR2F2) inhibitors; shares compounds with NR2F2 inh; HEK293 NGFI-A luciferase reporter, luminescence; inhibition, % at 8.5 µM; hit rate 45% among 2,500; AID 687008;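 active = mean inhibition over three repeats above a set limit taken from the earlier primary screen, cut at about 38% in these data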;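 also: 100% = cells given the luciferase reporter alone without the COUP-TF2 vector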
* hit, by the source's call; . = no result shown. Sampled rows, rich in hits. Any-hit rate of the full collection: about 1.1%.

SMILES | NR5A2 inv ag | SRC2 inh | NR2F2 inh | NCOA3 inh | GalR3 antag | SRC1 inh | VP16 Luc counter | NR2F2 inh conf
Clc1ccc(C[n+]2cc(-c3ccccc3)n3c2CCCCC3)c(Cl)c1 | 26 | 13 | 42* | 49 | -5 | -8 | 11 | 22
CC(C)Cn1c(=O)cc(N2CCN(c3cccc(C(F)(F)F)c3)CC2)[nH]c1=O | . | . | 21 | . | . | . | . | .
COc1ccc(-c2c(C(=O)c3ccc(Br)cc3)[nH]c(N)c2C(=O)c2ccccc2)cc1OC | 10 | -16 | -8 | . | -7 | . | . | .
O=C(CCCc1nc(-c2ccc(Cl)cc2)no1)Nc1cccnc1 | 17 | 22 | 41* | 5 | -5 | 9 | 0 | 22
CN(C)S(=O)(=O)c1ccc(NC(=O)Cc2ccc(S(=O)(=O)N3CCOCC3)s2)cc1 | 2 | -1 | 3 | 11 | 5 | -18 | . | .
COc1cc(SC)ccc1C(=O)Nc1ncc(C)s1 | -37 | 53* | 48* | 11 | -5 | -13 | -9 | 5
CCOC(=O)N1CCN(C(=O)C[C@H]2C[C@@]3(C(=O)OC)C(=C[C@H](C(C)(C)C)O[C@@H]3C)N(Cc3ccco3)C2=O)CC1 | . | -29 | 17 | . | . | . | . | .
Cc1ccccc1-n1ncc2c(SCC(=O)NC3CCCC3)ncnc21 | 29 | 27 | 46* | 22 | -9 | 3 | -6 | 24
COC(=O)[C@@H](Cc1ccccc1)NC(=O)[C@H]1O[C@@H](n2cnc3c(=O)[nH]c(N)nc32)[C@H](O)[C@@H]1O | . | -7 | -7 | . | -5 | . | . | .
CCN1CCN(C(=O)c2cc(COc3ccc4ncccc4c3)on2)CC1 | 12 | 1 | 38* | 6 | -5 | 20 | -2 | 19
CCOC(=O)c1ccc(NC(=O)COc2ccc(S(=O)(=O)NC(C)CC)cc2)cc1 (stereo not drawn) | 15 | -1 | 47* | -4 | -3 | 4 | 0 | 26
CCN(CC)S(=O)(=O)c1ccc(N2CCN(c3ccccc3OC)CC2)c(N)c1 | 16 | 18 | 48* | 12 | -7 | 5 | 6 | 22
O=C(c1cc(COc2c(F)cccc2F)on1)N1CCC(c2ccncc2)CC1 | 16 | -7 | 60* | 30 | 11 | 28 | 5 | 47*
Cc1cc(C)cc(NC(=O)O[C@@H]2CC[C@@]34CCCN3C(=O)CCC[C@H]4C2)c1 | . | . | 0 | . | . | . | . | .
COC(=O)CSc1nc2nc(-c3cccs3)cc(C(F)(F)F)c2c(=O)[nH]1 | -8 | -21 | 17 | -1 | -12 | 15 | . | .
COc1cc2cc(C(=O)Nc3ccc4c(c3)OCCO4)[nH]c2cc1OC | 46 | 40 | 48* | 55 | -5 | 54 | -47 | -9
Cc1ccc(S(=O)(=O)NCC2CCN(C(=O)C(=O)c3cccs3)CC2)cc1 | . | 1 | -16 | . | -5 | . | . | .
C[C@H]1O[C@@H](O[C@H]2[C@@H](O)C[C@H](O[C@H]3[C@@H](O)C[C@H](O[C@H]4CC[C@@]5(C)[C@H](CC[C@@H]6[C@@H]5C[C@@H](O)[C@]5(C)[C@@H](C7=CC(=O)OC7)CC[C@]65O)C4)O[C@@H]3C)O[C@@H]2C)C[C@H](O)[C@@H]1O | 102* | 61* | 80* | 91* | 23* | 87* | 48* | 77*
COc1ccc(/C=C2\SC(=S)N(CCCC(=O)N3CCCCC3CCO)C2=O)cc1 (stereo not drawn) | 27 | 77* | 54* | 34 | -7 | 24 | 42* | 30
O=C(OC12CCCN(C1)/C(=C/c1ccccc1)C2)C1CCCC1 (stereo not drawn) | . | -6 | -9 | . | . | . | . | .
CCCCS(=O)(=O)N1CCCc2nc(CC)c(CC)cc21 | . | 1 | -9 | . | -5 | . | . | .
CCC(CC)NC(=O)Nc1cccc(C)c1C | 1 | 10 | -6 | 17 | -4 | 6 | . | .
Cc1ccnc2nc(C(=O)OCC(=O)Nc3ccc4c(c3)OC(F)(F)O4)nn12 | 22 | 17 | 3 | 3 | -1 | 12 | . | .
CN1[C@H](Cc2ccccc2)COc2cc(N3CCCC3)ccc2S1(=O)=O | . | 0 | 55* | . | . | . | 4 | 9
O=c1c2ccccc2cnn1-c1nc2ccccc2[nH]1 | 41 | 83* | 96* | 65* | 1 | 70* | 53* | 70*
COc1ccc(CNC2CCC23CCCCC3)cc1OC (stereo not drawn) | . | . | 5 | . | . | . | . | .

Bioassay records deposited in PubChem by The Scripps Research Institute Molecular Screening Center.
